Assay [1] can be described thus: qHTS Assay for Lipid Storage Modulators (AID 1519; calls by dose curve; as to activity change, negative = inhibition: % is scaled to controls: 0 for no effect and ±100 for the full control effect). As to conditions: Drosophila S3 cells, BODIPY lipid droplet/cell ratio, laser cytometry, cells loaded with oleic acid; for activity change, negative = inhibition: at 25.7 µM (top of the series). The method in brief: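 Cells seeded at 5,000 per well were treated with compounds over a concentration series and loaded with oleic acid (400 uM, as added). Lipid droplet fluorescence (488 nm excitation, 500-530 nm channel) was read by laser-scanning cytometry and normalized to 20 uM Triacsin C.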

Assay [2] deals with ATP-dependent 6-phosphofructokinase (Trypanosoma brucei brucei) (UniProt O15648). Kind of assay: qHTS Assay to Find Inhibitors of T. brucei phosphofructokinase: hit validation (AID 492961). Also: % is scaled to controls: 0 for no effect and ±100 for the full control effect. The settings on record: T. brucei PFK, ADP-Glo luminescence; series mostly up to 24.3 µM. The method in brief:
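Luminescence from ADP-Glo reports ADP generated as T. brucei PFK (1.25 nM) phosphorylates 0.5 mM fructose-6-phosphate using 0.1 mM ATP. Reactions ran 45 min at room temperature, pH 8.0.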
On the technique in general: In qHTS, concentration-response curves come from the screen itself.

Assay [3] deals with Ubiquitin carboxyl-terminal hydrolase 1 (Homo sapiens) (UniProt O94782). The experiment in a line: Inhibitors of USP1/UAF1: Pilot qHTS (AID 504865).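 Also: rhodamine fluorescence freed from ubiquitin-rhodamine substrate followed over time; top concentration of the series differs between compounds; % is scaled to controls: 0 for no effect and ±100 for the full control effect; nearly all actives have a fitted effect of over 35% in size.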 As to conditions: purified USP1/UAF1, Ub-rhodamine cleavage fluorescence; series mostly up to 114 µM. The method in brief: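 In 50mM HEPES pH 7.8 containing 0.5mM EDTA, 1mM TCEP, 0.1 mg/ml BSA and 0.01% Tween-20, 1nM USP1/UAF1 is exposed to compound for 15 min, then Ub-Rho (150nM final) is added and fluorescence is read over time.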

The target in assay [4] is Luciferin 4-monooxygenase (Photinus pyralis) (UniProt P08659). The experiment in a line: Biochemical firefly luciferase enzyme assay for NPC (AID 624030).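 Also: purified P. pyralis luciferase at 10 nM with luciferin and ATP substrate; 0% = DMSO and -100% = full luciferase inhibition by PTC124 control; nearly all actives have a fitted effect of over 70% in size.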 The settings on record: purified P. pyralis luciferase, luminescence, 5 min; series mostly up to 24.9 µM. The method in brief:
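Purified P. pyralis luciferase at 10 nM in 50 mM Tris Acetate (final), luminescence read within 5 minutes of enzyme addition to compounds. Activity normalised to PTC124 versus DMSO; concentration-response curves classed by r2, magnitude and activity.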

Assay [5] is described as follows: qHTS profiling for inhibitors of Plasmodium falciparum proliferation (AID 504749). Also: potency is read from the fitted curve at half-maximal effect.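 As to activity, negative = inhibition: 0% = DMSO vehicle and full inhibition = artemisinin control.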 As to all read-outs here: nearly all actives have a fitted effect of over 60% in size. As to conditions: P. falciparum in erythrocytes, SYBR Green DNA, 72 h; for activity, negative = inhibition: at 12.8 µM (top of the series). The essentials: (§1)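 Readout was DNA-dye fluorescence from lysed cultures, ex 485/em 535 nm. Parasitized red cells had grown 72 h with compound; data scaled between 0.29 uM artemisinin and DMSO wells and corrected using vehicle-only plates.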

Assay [6] relates to 3D7. The assay is described as above. The settings on record: P. falciparum in erythrocytes, SYBR Green DNA, 72 h; series mostly up to 12.8 µM. The essentials:
as §1

The subject of assay [7] is C2A. The assay is described as above. The settings on record: P. falciparum in erythrocytes, SYBR Green DNA, 72 h; series mostly up to 12.8 µM. The essentials: as §1
Assay [8] relates to CP201. The description is as above. As to conditions: P. falciparum in erythrocytes, SYBR Green DNA, 72 h; series mostly up to 12.8 µM. The method in brief:
as §1

Assay [9] relates to CP211. The assay is described as above. As to conditions: P. falciparum in erythrocytes, SYBR Green DNA, 72 h; series mostly up to 12.8 µM. The method in brief: as §1
The subject of assay [10] is CP237. The assay is described as above. The settings on record: P. falciparum in erythrocytes, SYBR Green DNA, 72 h; series mostly up to 12.8 µM. The essentials:
as §1

The test system of assay [11] is CP252. Described as above. As to conditions: P. falciparum in erythrocytes, SYBR Green DNA, 72 h; series mostly up to 12.8 µM. The method in brief: as §1
Assay [12] concerns CP262. The description is as above. As to conditions: P. falciparum in erythrocytes, SYBR Green DNA, 72 h; series mostly up to 12.8 µM. The essentials:
as §1

The test system of assay [13] is CP305. The description is as above. As to conditions: P. falciparum in erythrocytes, SYBR Green DNA, 72 h; series mostly up to 12.8 µM. The method in brief:
as §1

In assay [14] the test system is CP315. The assay is described as above. The settings on record: P. falciparum in erythrocytes, SYBR Green DNA, 72 h; series mostly up to 12.8 µM. The essentials: as §1
Assay [15] concerns CP329. Described as above. As to conditions: P. falciparum in erythrocytes, SYBR Green DNA, 72 h; series mostly up to 12.8 µM. The method in brief: as §1
The test system of assay [16] is HB3. The assay is described as above. The settings on record: P. falciparum in erythrocytes, SYBR Green DNA, 72 h; series mostly up to 12.8 µM. The method in brief: as §1
Assay [17] has as its system JCK. The assay is described as above. The settings on record: P. falciparum in erythrocytes, SYBR Green DNA, 72 h; series mostly up to 12.8 µM. The method in brief:
as §1

In assay [18] the test system is PAD. Described as above. As to conditions: P. falciparum in erythrocytes, SYBR Green DNA, 72 h; series mostly up to 12.8 µM. The essentials:
as §1

Assay [19] concerns PC49. The description is as above. The settings on record: P. falciparum in erythrocytes, SYBR Green DNA, 72 h; series mostly up to 12.8 µM. The essentials:
as §1

In assay [20] the test system is CP268. Described as above. The settings on record: P. falciparum in erythrocytes, SYBR Green DNA, 72 h; series mostly up to 12.8 µM. The method in brief:
as §1

Where [21] appears, read: measured here: cell count channel max response.
Setting [22] is: measured here: lipid channel max response.

Results filed as inconclusive are left out. The source made the active and inactive calls. Unless noted, calls follow the shape of the dose curve; as a rule, active = well fitted curve in the direction sought with a large enough effect; inconclusive = small, poorly fitted or top-dose-only effect, or another doubt; inactive = no such curve, though single readings can be large; an effect the other way counts as inactive or inconclusive.

ATP-dependent 6-phosphofructokinase (Trypanosoma brucei brucei), sequence (O15648 whole entry, looked up): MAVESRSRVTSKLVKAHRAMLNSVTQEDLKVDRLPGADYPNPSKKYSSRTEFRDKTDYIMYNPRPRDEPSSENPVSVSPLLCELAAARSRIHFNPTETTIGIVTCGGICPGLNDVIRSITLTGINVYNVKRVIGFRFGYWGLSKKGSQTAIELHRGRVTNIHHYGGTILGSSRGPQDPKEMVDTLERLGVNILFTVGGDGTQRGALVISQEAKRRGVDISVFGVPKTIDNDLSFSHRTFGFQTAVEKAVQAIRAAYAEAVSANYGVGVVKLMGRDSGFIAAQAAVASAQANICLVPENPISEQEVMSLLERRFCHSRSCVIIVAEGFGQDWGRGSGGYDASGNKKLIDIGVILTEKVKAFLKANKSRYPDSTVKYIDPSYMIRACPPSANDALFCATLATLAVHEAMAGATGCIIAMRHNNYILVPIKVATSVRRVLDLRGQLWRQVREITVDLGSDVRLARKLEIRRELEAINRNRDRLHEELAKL
Luciferin 4-monooxygenase (Photinus pyralis), sequence (P08659 whole entry, looked up): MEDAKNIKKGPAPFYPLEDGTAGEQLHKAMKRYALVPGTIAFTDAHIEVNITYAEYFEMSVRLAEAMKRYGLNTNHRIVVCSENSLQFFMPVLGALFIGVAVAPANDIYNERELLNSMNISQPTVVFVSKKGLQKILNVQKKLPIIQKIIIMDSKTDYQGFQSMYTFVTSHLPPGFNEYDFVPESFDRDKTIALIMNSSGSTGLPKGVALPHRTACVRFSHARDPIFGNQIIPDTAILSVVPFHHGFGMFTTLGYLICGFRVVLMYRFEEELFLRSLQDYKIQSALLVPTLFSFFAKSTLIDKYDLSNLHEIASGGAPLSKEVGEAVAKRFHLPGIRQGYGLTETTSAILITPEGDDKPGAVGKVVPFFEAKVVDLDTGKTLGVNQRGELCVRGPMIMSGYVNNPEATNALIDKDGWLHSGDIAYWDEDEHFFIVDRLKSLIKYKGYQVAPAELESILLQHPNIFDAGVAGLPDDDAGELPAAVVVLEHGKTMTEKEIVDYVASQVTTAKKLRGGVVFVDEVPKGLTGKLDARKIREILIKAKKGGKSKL
Ubiquitin carboxyl-terminal hydrolase 1 (Homo sapiens), sequence (O94782 whole entry, looked up): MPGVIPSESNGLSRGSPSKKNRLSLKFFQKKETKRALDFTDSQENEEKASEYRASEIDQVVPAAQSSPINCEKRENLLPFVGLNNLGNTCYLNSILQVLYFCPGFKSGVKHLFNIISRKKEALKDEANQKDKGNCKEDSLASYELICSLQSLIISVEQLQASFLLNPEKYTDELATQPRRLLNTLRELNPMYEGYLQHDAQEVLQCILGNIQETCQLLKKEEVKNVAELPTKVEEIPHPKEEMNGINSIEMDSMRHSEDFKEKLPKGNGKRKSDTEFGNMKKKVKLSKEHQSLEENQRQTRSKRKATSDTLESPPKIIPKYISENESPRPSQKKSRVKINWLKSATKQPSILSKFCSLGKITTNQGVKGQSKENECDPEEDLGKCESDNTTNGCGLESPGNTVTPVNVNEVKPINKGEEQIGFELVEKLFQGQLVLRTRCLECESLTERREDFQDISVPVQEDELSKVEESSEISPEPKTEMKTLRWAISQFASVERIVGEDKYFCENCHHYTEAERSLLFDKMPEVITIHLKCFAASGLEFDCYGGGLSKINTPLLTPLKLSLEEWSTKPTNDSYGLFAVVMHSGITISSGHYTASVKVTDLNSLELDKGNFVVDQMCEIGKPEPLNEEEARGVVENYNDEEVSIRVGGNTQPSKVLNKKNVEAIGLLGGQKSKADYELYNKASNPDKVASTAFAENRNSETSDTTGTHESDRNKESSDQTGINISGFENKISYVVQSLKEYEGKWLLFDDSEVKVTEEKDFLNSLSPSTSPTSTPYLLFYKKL

As to `CN1CCO[C@H](c2ccccc2)c2ccccc2C1`, in assay [1], the activity change, negative = inhibition was -1.73% (inactive). The figures for the max response in assay [1] (setting [21]) and in assay [1] (setting [22]) were -10.4% and -11.4%, respectively. Further, the result in assay [2] was inactive. Moreover, the Potency result in assay [3], in assay [4], in [6], in assay [7], in assay [8] and in [9] was “inactive” each time. Besides, the Potency result in assay [11], in [12], in assay [13], in [14], in [15] and in assay [16] was “inactive” in each case. Also, the Potency entry in assay [17], in assay [18] and in assay [19] was “inactive” throughout. Also, the activity, negative = inhibition was -5.98% (inactive) in [5] (parasite line A) and 0.83% (inactive) in assay [5] (parasite line B). The Potency in assay [10] was 2 µM (active).

On to `C[C@H](NCCC(c1ccccc1)c1ccccc1)c1ccccc1`, for which, in [1], the activity change, negative = inhibition was -3.52% (inactive). Further, the values for the max response in assay [1] (setting [21]) and in [1] (setting [22]) were -21.2% and -22.3%, respectively. In [3], the Potency entry is “inactive”.

In the case of `CC(C)(C)NC[C@H](O)COc1cccc2c1C[C@@H](O)[C@@H](O)C2`, the activity change, negative = inhibition in assay [1] was -2.96% (inactive). Further, the figures for the max response in assay [1] (setting [21]) and in assay [1] (setting [22]) were -8.96% and -13.2%, respectively. Moreover, the compound was classed as inactive in [2]. In addition, the Potency entry in assay [3], in assay [4], in [6], in assay [7], in assay [8] and in [9] was “inactive” throughout. For the same compound, the Potency entry in [10], in assay [11], in assay [12], in assay [20], in assay [13] and in assay [14] was “inactive” in each case. Further, the Potency entry in assay [15], in assay [16], in [17], in [18] and in [19] was “inactive” throughout. Moreover, the activity, negative = inhibition in assay [5] (parasite line A) was 4.79% (inactive); in [5] (parasite line B), 2.07% (inactive).

As to `CCc1c(C)[nH]c2c1C(=O)[C@H](CN1CCOCC1)CC2`, in assay [1], the activity change, negative = inhibition is 0.521% (inactive). The max response was -8.85% in [1] (setting [21]) and -8.65% in assay [1] (setting [22]). Besides, the call in [2] was inactive. In addition, the Potency entry in assay [4], in assay [6], in [7], in assay [8], in assay [9] and in assay [10] was “inactive” in each case. Moreover, the Potency result in assay [11], in assay [12], in assay [20], in assay [13], in assay [14] and in [15] was “inactive” each time. The Potency result in [16], in assay [17], in assay [18] and in [19] was “inactive” throughout. The activity, negative = inhibition in [5] (parasite line A) is 13% (inactive); in assay [5] (parasite line B) it was 6.66% (inactive).

Consider `COCCOC(=O)C1=C(C)NC(C)=C(C(=O)OC(C)C)[C@H]1c1cccc([N+](=O)[O-])c1`, for which the activity change, negative = inhibition in [1] is -3.07% (inactive). Also, the max response was -5.25% in assay [1] (setting [21]) and -6.94% in [1] (setting [22]). Moreover, the Potency result in assay [3] is “inactive”.

Regarding `C[N+]1(C)CC[C@@H](OC(=O)[C@@](O)(c2ccccc2)C2CCCC2)C1`, the activity change, negative = inhibition in [1] is -2.8% (inactive). In addition, the max response in assay [1] (setting [21]) is -7.92%; in [1] (setting [22]), -10.3%. The Potency result in [3] is “inactive”.

As to `Clc1ccc([C@H](Cn2ccnc2)OCc2c(Cl)cccc2Cl)c(Cl)c1`, the activity change, negative = inhibition in assay [1] is -0.836% (inactive). Besides, the values for the max response in assay [1] (setting [21]) and in assay [1] (setting [22]) were -18.9% and -21.7%, respectively. The result in assay [2] was inactive. For the same compound, in assay [4], the Potency result is “inactive”. In addition, the Potency was 3.16 µM (active) in assay [5] (parasite line B); 2.51 µM (active) in [6]; 3.16 µM (active) in assay [10]; 3.16 µM (active) in [11]; 3.98 µM (active) in assay [16]; 3.55 µM (active) in assay [18].

`Nc1nc(=S)c2ncn([C@H]3O[C@@H](CO)[C@@H](O)[C@@H]3O)c2[nH]1`: the activity change, negative = inhibition in assay [1] was -1.4% (inactive). Besides, the max response in [1] (setting [21]) is 2.2%; in assay [1] (setting [22]), -3.95%. The Potency entry in assay [3] is “inactive”.

The values are drawn from PubChem BioAssay (NCATS).
